Source: PubChem (National Center for Advancing Translational Sciences (NCATS))
In the library only some 22% were active in any assay of this set; here they are far more common.
Shiga inhibitor: Shiga toxin inhibition; Vero cells, Shiga toxin protein synthesis inhibition reporter; inhibition, % at 38.7 µM; 290,000 tested, 9.2% active; AID 2315; in the data active = inhibition mostly above about 28%, no sharp cut-off; inactive = mostly below about 43%
CHX counter: counter-screen for Shiga toxin inhibitors: cycloheximide protein synthesis inhibition; cell reporter, cycloheximide protein synthesis inhibition counterscreen; max response, %; 300,000 tested, 12% active; AID 2314; in the data active = max response mostly above about 13%, no sharp cut-off; inactive = mostly below about 14%; note: read at 38.3 µM for the half of the compounds with a filed dose
LmPK inhibitor: LmPK (Leishmania mexicana) enzyme inhibition. purified LmPK, Kinase-Glo ATP luminescence, 1 h. Potency, µM (top dose mostly 57.5 µM), actives largely listed as inhibitors. 290,000 tested, 0.37% active
Target sequence (Q27686 whole entry, looked up): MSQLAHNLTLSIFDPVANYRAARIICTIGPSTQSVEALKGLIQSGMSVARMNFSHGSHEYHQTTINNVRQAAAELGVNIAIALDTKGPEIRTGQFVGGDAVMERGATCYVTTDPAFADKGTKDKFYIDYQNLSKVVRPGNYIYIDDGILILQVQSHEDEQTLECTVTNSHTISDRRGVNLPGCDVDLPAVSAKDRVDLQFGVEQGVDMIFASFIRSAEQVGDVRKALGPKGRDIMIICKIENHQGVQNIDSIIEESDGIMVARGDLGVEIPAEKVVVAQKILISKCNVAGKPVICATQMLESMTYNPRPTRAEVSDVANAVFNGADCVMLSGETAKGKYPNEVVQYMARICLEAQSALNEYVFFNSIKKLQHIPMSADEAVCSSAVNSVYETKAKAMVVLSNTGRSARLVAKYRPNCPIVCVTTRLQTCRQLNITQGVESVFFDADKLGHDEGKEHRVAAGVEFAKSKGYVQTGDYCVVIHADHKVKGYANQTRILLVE
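In 50 mM imidazole pH 7.2 with 7 mM MgCl2, LmPK (0.1 nM) turned over PEP (0.5 mM) and ADP (0.1 mM) for 1 h at room temperature. Luciferase read-out of ATP.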
Pf growth 96h: P. falciparum growth inhibition at 96 hours | P. falciparum luciferase reporter growth, 96 h | Potency, µM (doses to about 28.7 µM), actives largely listed as inhibitors | 320,000 tested, 6.9% active | AID 504834
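Readout is luminescence from an integrated firefly luciferase in P. falciparum. Red cells, 2% hematocrit and 0.05% parasitemia final, were cultured with compound through two parasite generations (96 hours) at 37 C, 5% CO2.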
Pf growth 48h: P. falciparum growth inhibition at 48 hours (one generation); P. falciparum luciferase growth in erythrocytes, 48 h; Potency, µM (highest dose often 28.7 µM), hits mostly inhibitors; 310,000 tested, 5.9% active; AID 504832
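Luciferase-expressing parasites in RBCs, 2% Hct / 0.1% parasitemia final; RPMI 1640 + 0.5% Albumax; 37 C, 5% CO2, one generation; luminescence read-out, lower signal = inhibition.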
Numbers stand for hits; 0 = inactive; ? = inconclusive; - = no result shown; [ ] = dose if it differs, or a comment. Unless noted, calls come from the whole dose curve; as a rule, active = well fitted inhibition curve with a large enough effect; inconclusive = small, poorly fitted or top-dose-only effect, or another doubt; inactive = no such curve, though single readings can be large or run the other way.

SMILES	Shiga inhibitor	CHX counter	LmPK inhibitor	Pf growth 96h	Pf growth 48h
Cc1cccc2sc(N(CCCN(C)C)C(=O)c3ccc4ncsc4c3)nc12	37.6	19.7	0	?	?
CC(C)CCN(C(=O)Nc1ccccc1)C(C)c1cccs1 (stereo not drawn)	0	0	0	-	?
O=C(Nc1cccc(NC(=O)c2ccccc2Cl)c1)c1ccc(F)cc1	0	0	0	0	0
COc1ccc(CCNC(=O)c2ccc(N(C)S(=O)(=O)c3ccccc3)cc2)cc1	0	0	0	?	2.08µM
O=C(Cn1cc[n+](CC(=O)c2ccc(Cl)cc2Cl)c1)c1ccc(Cl)cc1Cl	0	0	0	?	?
COCCn1c(SC)nnc1-c1c[nH]c2ccccc12	0	0	0	?	-
COCCn1cnc2c1c(=O)n(Cc1ccc(C#N)cc1)c(=O)n2Cc1ccccc1	0	0	0	?	?
O=C(CCN1CCc2ccccc2C(c2ccccc2)C1)c1ccc2c(c1)OCCO2 (stereo not drawn)	0	19	0	0	-
COc1ccc(OC)c(Nc2ncnc3c2cnn3-c2cccc(C)c2)c1	0	0	0	?	0
CCN(CC)C(=O)c1cc2c(=O)oc3ccccc3c2s1	34	27	0	0	0
COC(=O)Nc1ccc(SCC(=O)c2cccc([N+](=O)[O-])c2)cc1	0	0	0	0	0
CC(=O)c1cnc(-c2ccccn2)s1	0	34	0	?	10µM
COc1ccc(/C=C/c2nc(-c3ccccc3O)n[nH]2)cc1OC	23.4	20.2	0	?	0
Oc1cccc(/C=N/NP(=S)(c2ccccc2)c2ccccc2)c1	0	14	0	0	-
COc1ccc(-n2c(C)cc(C(=O)CSc3ccc(NC(C)=O)cc3)c2C)cc1	69	29	0	0	?
Cc1cc2c(=O)n(Cc3ccco3)c(SCC(=O)N3CCCc4ccccc43)nc2s1	0	12	0	-	?
Cn1c(CCN2CCN(c3ccccn3)CC2)nc2cc(NS(=O)(=O)c3ccc(Cl)cc3)ccc21	0	0	0	10.4µM	9.28µM
Nc1ncnc(Nc2cccc(F)c2)n1	0	0	0	0	0
O=[N+]([O-])c1cc(-c2ccn[nH]2)ccc1Cl	0	0	0	0	0
NC(=O)[C@@H]1CCCNc2c(F)cc([N+](=O)[O-])cc2C(=O)N[C@@H](CO)C(=O)N[C@@H](Cc2ccc(O)cc2)C(=O)N1	0	0	0	0	0
COc1ccc(S(=O)(=O)N2c3ccccc3OCC2CC(=O)O)cc1 (stereo not drawn)	0	0	0	0	0
CCCn1c(SCCC(=O)O)nc2ccccc21	0	0	0	0	0
O=C(Nc1cc(SCCO)cc([N+](=O)[O-])c1)c1ccc(Br)o1	0	0	0	?	?
Cc1ccc(OCC(=O)Nc2cc(C)on2)c([N+](=O)[O-])n1	105	35	0	0	0
CC(=O)n1c(C=Nc2ccc(Cl)cc2)c(O)c2ccccc21	0	0	0	?	1.5µM
SMILES	Shiga inhibitor	CHX counter	LmPK inhibitor	Pf growth 96h	Pf growth 48h
CCCCCC(=O)c1c(O)cc(OC)c(Cl)c1O	93	26	-	-	-
Cc1ccc(OCC(=O)O/N=C(\N)c2ccncc2)cc1C	53.9	28.9	0	0	0
CCOC(=O)C1CCCN(C(=O)c2cc(S(=O)(=O)N3CCCCC3)c[nH]2)C1 (stereo not drawn)	0	0	0	0	0
COC(=O)c1ccccc1NC(=O)CCC(=O)N1CC(C)Oc2ccc(C)cc21 (stereo not drawn)	0	0	0	0	0
Cc1cc2oc(=O)cc(Cn3ncc(Cl)c(Cl)c3=O)c2cc1Cl	0	0	0	?	?
CN(CC(=O)NCCc1ccccc1)S(=O)(=O)c1ccc(Br)s1	46	28	0	0	0
COc1ccc(/C=C2\SC(=S)N(CCC(=O)Nc3ccc(O)cc3)C2=O)cc1	0	0	0	?	0
CCN1C(=S)N[C@@H](c2cccc(F)c2)C(C(=O)OC)=C1C	0	0	0	?	?
CC(C)n1cnnc1SCC(=O)NC(=O)c1ccccc1	-	-	-	0	0
Cc1ccc2oc(=O)c(/C=C(\O)c3ccco3)nc2c1	0	17.4	0	?	?
OCCNC(=S)Nc1cc(Cl)cc(Cl)c1	0	0	0	?	?
COc1ccc(NC(=O)/C(Cl)=C(/Cl)S(=O)Cc2ccccc2Cl)cn1 (stereo not drawn)	0	0	0	7.4µM	?
Cc1c(CCOC(=O)C23CC4CC(CC(C4)C2)C3)sc[n+]1Cc1ccccc1	0	0	0	0	3.3µM
Cc1ccccc1OCC(=O)O/N=C(\N)Cc1ccc(Cl)cc1	0	0	0	0	-
O=C(C(=O)N1CCc2ccccc2C1)c1cn(CC(=O)N2CCCC2)c2ccccc12	0	0	0	0	0
Cc1cc(N2CCCC2)nc(SCC(=O)c2ccccc2)n1	0	0	0	0	0
O=C(Nc1nnc(SCc2cccnc2)s1)C1CC(=O)N(c2ccccc2)C1 (stereo not drawn)	0	0	0	0	0
CC1CCN(S(=O)(=O)c2ccc3c(c2)C(=NO)c2cc(S(=O)(=O)N4CCC(C)CC4)ccc2-3)CC1	0	0	0	5.9µM	?
CCOC(=O)N/N=C/c1cc(OC)c(O)c(OC)c1	0	0	0	0	0
CCc1ccc(CN2CCN(Cc3cc(Br)ccc3O)CC2)cc1	0	0	0	1.17µM	0.233µM
O=C(c1cccc(C(F)(F)F)c1)N1CCC2(CC1)NCCc1[nH]cnc12	0	0	0	0	0
NS(=O)(=O)c1cc2c(cc1Cl)N[C@H](Cc1ccccc1)NS2(=O)=O	-	-	-	0	0
COc1ccc(CCn2c(=N)c(C(=O)NC3CCCCC3)cc3c(=O)n4ccccc4nc32)cc1	0	0	0	?	0.93µM
CCCn1cc(CN2CCC(Cc3ccccc3)(C(=O)OCC)CC2)c(C)n1	0	0	0	10µM	0
Cn1c(-c2nonc2N)nc2ccccc21	0	0	0	10.4µM	0
CN(C)CCCN1c2ccccc2C(C)(C)c2ccccc21	-	-	-	17µM	?
NS(=O)(=O)c1cccc(NC(=O)COC(=O)/C(=C/c2cccs2)c2cccs2)c1	0	0	0	0	0
Cc1ccc(NC(=O)COC(=O)/C=C/c2ccccc2)cc1S(=O)(=O)N1CCOCC1	0	0	0	0	0
O=C(Nc1ccc([N+](=O)[O-])cc1Br)c1cc2ccccc2nc1Cl	0	0	0	0.329µM	0.185µM
